Shown are actives, neighbours in structure and some others; about 2.4% of the full set was active somewhere.
POLK inh – DNA polymerase kappa (human) inhibition | hit rate 0.53% among 400,000 | Potency, µM (highest dose often 107 µM), usual class: inhibitors | Q9UBT6 | purified Pol kappa, fluorescent DNA synthesis assay, 10 min | AID 588579
Target sequence (Q9UBT6 whole entry, looked up): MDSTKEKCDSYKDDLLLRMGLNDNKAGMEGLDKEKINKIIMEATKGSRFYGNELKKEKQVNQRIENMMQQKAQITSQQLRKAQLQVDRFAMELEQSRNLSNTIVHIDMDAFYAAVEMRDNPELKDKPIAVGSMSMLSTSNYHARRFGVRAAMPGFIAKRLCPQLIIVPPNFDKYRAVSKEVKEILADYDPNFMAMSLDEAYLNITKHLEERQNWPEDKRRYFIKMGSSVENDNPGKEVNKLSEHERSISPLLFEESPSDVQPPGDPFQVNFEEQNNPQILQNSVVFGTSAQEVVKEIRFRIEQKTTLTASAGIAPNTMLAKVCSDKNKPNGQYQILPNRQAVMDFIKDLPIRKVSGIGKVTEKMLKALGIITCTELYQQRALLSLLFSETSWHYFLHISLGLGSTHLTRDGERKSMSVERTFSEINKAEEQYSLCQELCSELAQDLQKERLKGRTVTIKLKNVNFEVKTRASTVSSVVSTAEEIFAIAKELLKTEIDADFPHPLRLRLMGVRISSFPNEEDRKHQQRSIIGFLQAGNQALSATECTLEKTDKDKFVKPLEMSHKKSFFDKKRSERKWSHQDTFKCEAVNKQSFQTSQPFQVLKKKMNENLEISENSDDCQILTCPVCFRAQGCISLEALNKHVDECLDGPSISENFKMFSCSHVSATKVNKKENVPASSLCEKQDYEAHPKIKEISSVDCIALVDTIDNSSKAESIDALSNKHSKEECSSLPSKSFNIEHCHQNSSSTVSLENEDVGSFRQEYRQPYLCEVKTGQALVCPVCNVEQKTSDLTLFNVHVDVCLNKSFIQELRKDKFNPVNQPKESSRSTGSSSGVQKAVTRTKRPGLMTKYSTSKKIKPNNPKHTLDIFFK
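50 nM final substrate added after 15 min RT preincubation of 10 nM Pol kappa with compound; fluorescence read at 0 and 10 min.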
FEN1 inhibitor – human FEN1 inhibition; hit rate 0.35% among 390,000; P39748; Potency, µM (highest dose often 114 µM), usual class: inhibitors; Recombinant FEN1 flap cleavage, fluorescence, 15 min; also: nearly all actives have a fitted effect of over 65% in size
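FEN1 at 10 nM preincubated with compounds 15 min at room temperature, then flap DNA substrate added at 50 nM final. Signal read at 0 and 15 min; concentration-response fitted with four-parameter Hill equation.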
Pol eta inh – DNA polymerase eta (human) inhibition; Q9Y253; recombinant Pol eta, fluorescent DNA replication assay; Potency, µM (series often up to 114 µM), actives largely listed as inhibitors; hit rate 1.2% among 390,000
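Fluorescent replication assay: 50 nM final substrate added after a 15 min room-temperature compound preincubation with 10 nM enzyme. Signal taken at 0 min and again at 10 min.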
WRN helicase inh – WRN helicase (human) inhibition; Q14191; WRN helicase unwinding, fluorescent forked duplex, kinetic; Potency, µM (top dose mostly 114 µM), hits mostly inhibitors; hit rate 0.46% among 360,000; also: nearly all actives have a fitted effect of over 55% in size
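Kinetic fluorescence helicase assay: unwinding of a quenched forked DNA duplex (100 nM final) with 2 mM ATP final raises red fluorescence (525/598 nm). Compounds sat 15 min at room temperature with 20 nM WRN beforehand.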
POLI inh – DNA polymerase iota (human) inhibition; Pol iota fluorescent replication assay, 10 min; Potency, µM (highest dose often 115 µM), actives largely listed as inhibitors; hit rate 1% among 390,000; AID 588590; Q9UNA4
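Fluorescent replication assay read twice, at 0 min and 10 min after adding 50 nM (final) substrate. Enzyme (10 nM) and compounds were first incubated 15 min at room temperature; enzyme-free buffer wells were negative controls.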
Pol beta inh – blocks human DNA polymerase beta activity; P06746; Pol beta primer extension/strand displacement, fluorescence kinetic; Potency, µM (doses to about 114 µM), most hits filed as inhibitors; hit rate 1.3% among 340,000
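Pol beta (10 nM) and compounds were preincubated 15 min at room temperature, then 50 nM substrate (final) started primer extension/strand displacement. Reads were taken at 0 and 10 min; concentration-response data were fitted to a four-parameter Hill equation.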
Each line names hits and unclear results; the compound was inactive in the other large screens; ! = a repeat was not active. Calls follow the shape of the dose curve; as a rule, active = well fitted curve in the direction sought with a large enough effect; inconclusive = small, poorly fitted or top-dose-only effect, or another doubt; inactive = no such curve, though single readings can be large; an effect the other way counts as inactive or inconclusive.

CCC(C)C(N)C1=NC(C(=O)N[C@@H](CC(C)C)C(=O)N[C@H](CCC(=O)[O-])C(=O)N[C@H](C(=O)N[C@H]2CCCCNC(=O)[C@H](CC(N)=O)NC(=O)[C@@H](CC(=O)[O-])NC(=O)[C@H](Cc3cnc[nH]3)NC(=O)[C@@H](Cc3ccccc3)NC(=O)[C@H]([C@@H](C)CC)NC(=O)[C@@H](CCCN)NC2=O)[C@@H](C)CC)CS1.[Zn+2] (some centres not stated)	POLK inh inconclusive, FEN1 inhibitor 8.91µM, Pol eta inh inconclusive, POLI inh 0.891µM (no result: Pol beta inh)
COC1=C/C(=C/c2c(N)n3nc(CC(=O)N4CCCCC4)sc3nc2=O)C=CC1=O	POLK inh inconclusive, Pol eta inh 50µM, POLI inh inconclusive
CCOc1cc2sc(N3CCC(C(=O)Nc4ccc(C)cc4C)CC3)nc2cc1Br	none (no result: WRN helicase inh)
COc1ccccc1OCC(=O)Nc1cc(NC(=O)COc2ccccc2OC)cc(C(=O)O)c1	none
CCCOc1ccc(/C=N/NC(=O)c2ccc(Cn3cc([N+](=O)[O-])cn3)o2)cc1	POLI inh inconclusive, Pol beta inh 32µM
O=C1CCC[C@@H]2CC(N(Cc3cc4ccccc4s3)c3ccccc3)C[C@@H]3CCN1[C@H]23 (some centres not stated)	none (no result: Pol eta inh, WRN helicase inh, Pol beta inh)
CCOC(=O)c1cnc2nc(NCc3ccc(OC)c(OC)c3)[nH]n2c1=O	Pol eta inh 20µM, POLI inh inconclusive, Pol beta inh 35.5µM
COc1ccc(CCNC(=O)CCCCn2c(=O)c3ccccc3n(Cc3cc(C)ccc3C)c2=O)cc1OC	POLI inh 79µM (no result: WRN helicase inh)
COc1ccc(NC(=O)/C(Cl)=C(/Cl)S(=O)Cc2ccc(Cl)cc2)cn1 (configuration not stated)	Pol eta inh inconclusive, WRN helicase inh 22.4µM, POLI inh inconclusive, Pol beta inh inconclusive
COc1cccc2cc(C(=O)Oc3ccccc3)c(=O)oc12	Pol eta inh inconclusive, Pol beta inh 89.1µM
COc1ccc(CC(N)C(=O)N[C@H]2[C@@H](O)[C@H](n3cnc4c(N(C)C)ncnc43)O[C@@H]2CO)cc1 (some centres not stated)	none (no result: FEN1 inhibitor, Pol eta inh, WRN helicase inh, POLI inh, Pol beta inh)
Cc1ccc2c(c1)Oc1ccc([N+](=O)[O-])cc1C(=O)N2	none
CC1=NN(c2nc(-c3ccc(C)cc3)cs2)C(=O)C1N=Nc1cccc(C)c1 (configuration not stated)	Pol beta inh inconclusive
O=C(OCc1nnc(-c2ccc([N+](=O)[O-])cc2)o1)C1CC(=O)N(CCc2ccccc2)C1 (configuration not stated)	Pol eta inh inconclusive, POLI inh 79µM (no result: Pol beta inh)
CC(=O)Nc1ccc(S(=O)(=O)/N=C2/NC(=O)/C(=C\c3ccco3)S2)cc1	POLK inh inconclusive, Pol eta inh 20µM, POLI inh inconclusive, Pol beta inh 10µM
FC(F)c1nc2ccccc2[nH]1	Pol beta inh 50.1µM
COc1ccc(Br)cc1CNC(=O)c1cnc2sc(N3CCC(C)CC3)nn2c1=O	none (no result: WRN helicase inh)
N#C/C(=C\c1ccc(Cl)cc1)c1nc2ccccc2[nH]1	none (no result: WRN helicase inh)
O=C(COC(=O)c1cc(-c2ccccc2Cl)nc2ccccc12)Nc1ncc(C(F)(F)F)cc1Cl	POLK inh inconclusive, Pol eta inh inconclusive, POLI inh inconclusive, Pol beta inh 32µM
COc1ccc(OC)c(NC(=O)CSc2nc3[nH]c(=O)[nH]c(=O)c3s2)c1	FEN1 inhibitor inconclusive, Pol eta inh 50µM, POLI inh inconclusive (no result: Pol beta inh)
CC(=O)NN1C(=O)/C(=C\c2ccc(O)cc2)SC1=S	POLI inh inconclusive
COc1ccc(S(=O)(=O)c2cnc(SCC(=O)Nc3cc(F)ccc3C)[nH]c2=O)cc1Cl	Pol eta inh inconclusive, Pol beta inh 50.1µM (no result: WRN helicase inh)
CCOC(=O)C1Nc2ccc(Br)cc2C2C=CCC12 (configuration not stated)	POLK inh inconclusive, Pol eta inh 79.4µM, POLI inh 44.7µM, Pol beta inh inconclusive
COc1ccc(OC)c(/C=C2\SC(=S)N(NS(=O)(=O)c3ccc(C)cc3)C2=O)c1	Pol eta inh 79µM, Pol beta inh inconclusive
CN(C(=O)c1ccoc1)c1ccccc1I	none (no result: Pol eta inh, WRN helicase inh, Pol beta inh)
Cc1cc(C)nc(NC(=O)c2ccc([N+](=O)[O-])o2)n1	Pol eta inh inconclusive, POLI inh 71µM
CC(=O)Nc1ccc(/C=C/c2ccccn2)cc1	none (no result: Pol eta inh, WRN helicase inh, Pol beta inh)
Cc1cccc(Cn2ccn(Cc3ccc(Cl)cc3)c(=O)c2=O)c1	Pol beta inh 25.1µM (no result: WRN helicase inh)
Oc1nc(Nc2ccc(Cl)cc2Cl)sc1/C=C1\C=Nc2ccccc21	FEN1 inhibitor inconclusive, Pol eta inh 14µM, WRN helicase inh inconclusive, POLI inh inconclusive, Pol beta inh inconclusive
CC[n+]1c(/C=C/c2ccc(OC)c(OC)c2)ccc2ccccc21	Pol beta inh inconclusive
COc1cc(/C=N/NC(=O)CSc2cc(C)c(Br)cc2C)ccc1O	Pol eta inh inconclusive
CC(=O)Nc1cccc(NC(=O)CSc2ccc(-c3sc(-c4ccccc4)nc3C)nn2)c1	POLK inh inconclusive, POLI inh inconclusive, Pol beta inh 5.6µM (no result: WRN helicase inh)
OC[C@@H](O)C(O)[C@H](O)[C@H](O)CO (some centres not stated)	none (no result: FEN1 inhibitor, Pol eta inh, WRN helicase inh, POLI inh, Pol beta inh)
O=c1c(-c2ccc(O)cc2)coc2cc(O)cc(O)c12	Pol beta inh inconclusive
CCc1ccc(/C=C(/C#N)c2nc(-c3ccc(C)cc3)cs2)cc1	none (no result: WRN helicase inh)
CCn1cc2nc(SCC(=O)Nc3ccc(C)cc3C)n(Cc3ccc(C)cc3)c(=O)c2n1	Pol eta inh 79µM, Pol beta inh 10µM (no result: WRN helicase inh)
Cc1ccc(NC2=C/C(=N/S(=O)(=O)c3cccs3)c3ccccc3C2=O)cc1	Pol eta inh inconclusive, POLI inh inconclusive
CCOC(=O)C(=O)C1(C(=O)OCC)Oc2cc(OC)cc(OC)c2C(=O)C1c1ccccc1 (configuration not stated)	none (no result: FEN1 inhibitor, Pol eta inh, WRN helicase inh, POLI inh, Pol beta inh)
O=C(O)c1cc(=O)c2cc(Cl)ccc2[nH]1	none (no result: FEN1 inhibitor, Pol eta inh, WRN helicase inh, POLI inh, Pol beta inh)
CCC1=NN2C(=N)/C(=C/c3ccc(OS(=O)(=O)c4ccccc4)cc3)C(=O)N=C2S1	Pol eta inh 44.7µM, Pol beta inh inconclusive
CCOC(=O)c1ccccc1NS(=O)(=O)c1ccccc1F	POLI inh 79.4µM
CCOc1ccc(/C=C/c2ccc3ccccc3[n+]2C)cc1OCC	POLK inh 45µM, FEN1 inhibitor inconclusive, POLI inh inconclusive (no result: Pol eta inh, WRN helicase inh, Pol beta inh)
CC1=NN(CCC#N)C(=O)/C1=C/c1ccc(N(C)C)cc1	none
C=C1[C@@H](O)[C@H](CC(C)C)N(Cc2ccccc2Br)S1(=O)=O	Pol eta inh 50µM (no result: Pol beta inh)
CC(=O)Nc1cccc(NC(=O)CSc2ccc(-c3ccccn3)nn2)c1	Pol beta inh 25µM
O=C(Nc1ccc(C(=O)Nc2ccc(C(=O)Nc3ccc(S(=O)(=O)O)c4cc(S(=O)(=O)O)cc(S(=O)(=O)O)c34)cc2)cc1)Nc1ccc(C(=O)Nc2ccc(C(=O)Nc3ccc(S(=O)(=O)O)c4cc(S(=O)(=O)O)cc(S(=O)(=O)O)c34)cc2)cc1	POLK inh 0.14µM (no result: FEN1 inhibitor, Pol eta inh, WRN helicase inh, POLI inh, Pol beta inh)
Oc1c(Br)cc(Br)cc1/C=N/n1c(-c2ccccc2)n[nH]c1=S	none
NS(=O)(=O)c1ccc(CCNC(=O)COc2ccc3c4c(c(=O)oc3c2)CCC4)cc1	none
Cc1ccc(-c2ccc(/C=C3/NC(=O)NC3=O)o2)cc1[N+](=O)[O-]	POLK inh inconclusive, Pol eta inh inconclusive, POLI inh 50µM
CCOc1cc(/C=C2/SC(=S)N(Cc3ccccc3)C2=O)ccc1O	Pol eta inh inconclusive, WRN helicase inh 35.5µM, POLI inh inconclusive, Pol beta inh inconclusive
O=C(Nc1nc(-c2ccncc2)cs1)c1ccco1	Pol eta inh inconclusive, POLI inh inconclusive, Pol beta inh 40µM
Cc1cc(C(=O)CSc2nnc(-c3ccco3)o2)c(C)n1Cc1ccco1	Pol eta inh inconclusive, WRN helicase inh inconclusive, POLI inh inconclusive, Pol beta inh 45µM
CCOc1ccc(CNC(=O)C2Cc3cc(S(=O)(=O)N4CCCCCC4)ccc3N2C(C)=O)cc1 (configuration not stated)	none (no result: WRN helicase inh)

Screens as filed in PubChem.
